Measurements as given in PubChem BioAssay (NCATS).
Results filed as inconclusive are left out. Activity calls are given as the source filed them. Calls follow the shape of the dose curve; as a rule, active = well fitted inhibition curve with a large enough effect; inconclusive = small, poorly fitted or top-dose-only effect; inactive = flat fitted curve, though single readings scatter.

What was measured:
Assay in all cases: qHTS profiling for inhibitors of Plasmodium falciparum proliferation (AID 504749); also: nearly all actives have a fitted effect of over 60% in size
Details in all cases: P. falciparum in erythrocytes, SYBR Green DNA, 72 h; series mostly up to 28.7 µM
[1] = system: CP238
Procedure, shortened: (§1)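 Parasite proliferation within erythrocytes, 72 h exposure. Endpoint: SYBR Green I fluorescence after overnight lysis at room temperature. Controls: 0.29 uM artemisinin, DMSO.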

[2] = system: CP247
Procedure, shortened: as §1

[3] = system: CP250
Procedure, shortened: as §1

[4] = system: CP252
Procedure, shortened: as §1

[5] = system: CP256
Procedure, shortened: as §1

[6] = system: CP265
Procedure, shortened: as §1

[7] = system: CP266
Procedure, shortened: as §1

[8] = system: CP291
Procedure, shortened: as §1

[9] = system: CP297
Procedure, shortened: as §1

[10] = system: CP315
Procedure, shortened: as §1

[11] = system: CP325
Procedure, shortened: as §1

[12] = system: CP329
Procedure, shortened: as §1

[13] = system: CP262
Procedure, shortened: as §1

[14] = system: CP268
Procedure, shortened: as §1

[15] = system: CP269
Procedure, shortened: as §1

[16] = system: CP286
Procedure, shortened: as §1

[17] = system: CP305
Procedure, shortened: as §1

[18] = system: CP335
Procedure, shortened: as §1

Measured: Potency

O=[N+]([O-])c1cccc(S(=O)(=O)NCCNS(=O)(=O)c2cccc([N+](=O)[O-])c2)c1
not listed: [13] | [14] | [15] | [16] | [17] | [18]
inactive: all other assays above

O=C(O)C1(C(=O)O)CCC1.[NH2-].[NH2-].[Pt+2]
inactive: all assays above

COc1ccc(CCN(C)CCCN2CCc3cc(OC)c(OC)cc3CC2=O)cc1OC
not listed: [2] | [5] | [9]
inactive: all other assays above
